# PAX8 inh HTS – inhibitors of PAX8-driven TPO luciferase reporter, primary screen, RMG-I cells, single concentration | SteadyGlo, 24 h | inhibition, % at 12.6 µM | 360,000 compounds, 1.2% hits | AID 652154, 2013;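 active = mean replicate inhibition at least 60% with every replicate also reaching 60%; inconclusive = only one of the two criteria is met; inactive = mean below 60% and not all replicates reaching 60%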;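 note: luciferase light reporting Pax8 driven TPO promoter activity; plate controls were median of neutral control wells for no effect and mitoxantrone controls for full effect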
# LGR2 inh – inhibitors of bursicon-induced LGR2 CRE-luciferase signal, primary screen, cell-based, HEK293, CRE-luciferase reporter, bursicon stimulation. Drosophila bursicon receptor LGR2 (rickets). bursicon-stimulated, 4 h. inhibition, % at 9.99 µM. 380,000 compounds, 0.35% hits;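 active = drop in luminescence signal, shown as inhibition above about 50% in the replicate tests, limit read from the data, passing the limit was not always enough; inconclusive = probably only some replicates passing the limit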;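 note: agonist challenge used bursicon conditioned medium at about half maximal strength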
# F508del corr – F508del CFTR correction, initial screen, CFBE line, single point; CFBE cells, YFP halide quenching; stimulated with forskolin plus potentiator P3; % fluorescence drop versus neutral controls; activity (quench increase), % at 7.58 µM; 350,000 compounds, 0.36% hits; AID 720511, 2013;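 active = mean added fluorescence quench of at least 8% versus neutral control, with both replicates also reaching 8%; inconclusive = only one of the mean or replicate conditions met; inactive = mean below 8% and not both replicates reaching 8%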;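 note: cells transiently co-express mutant CFTR-F508del with the halide-sensitive YFP; corrector assay measuring rescue of mutant channel to the surface after 24 h compound exposure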
# EWS-Fli block – EWS/Fli-driven NR0B1 reporter inhibitors, primary screen, A673 cells, NR0B1 luciferase, luminescence, MLPCN library | inhibition, % at 12.6 µM | AID 651661, 2012 | 350,000 compounds, 0.67% hits | viability-normalised;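 active = mean inhibition of at least 50% after viability correction, with every replicate also passing that limit; inconclusive = mean reaches 50% but only one of two replicates passes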;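 note: firefly luciferase signal divided by Alamar Blue viability fluorescence both relative to DMSO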
# Starred values were filed as active, the others as inactive; ? = inconclusive; . = no result given. Most compounds without a hit are left out; they make up all but 1.8% or so of the library.
SMILES,PAX8 inh HTS,LGR2 inh,F508del corr,EWS-Fli block
COc1ccc(C(=O)Nc2cccc(/C=C/c3nc4ccccc4c(=O)[nH]3)c2)cc1,63.8*,2.5,-9.9,8.0
Cc1ccc(S(=O)(=O)CCC(=O)NCCN2C(=O)S/C(=C/c3ccc(F)cc3)C2=O)cc1,37.0,-1.8,-2.0,-32.9
Cc1ccc(-c2ccc3c(c2)O[C@@H](CN(C)C(=O)Nc2ccc(C(F)(F)F)cc2)[C@H](C)CN([C@@H](C)CO)S3(=O)=O)cc1,.,.,6.6,9.8
CCCCn1c(=O)c(CCC(=O)OCC(=O)NC(C)c2ccccc2)nc2ccccc21 (configuration not stated),3.9,2.8,.,2.6
CCOc1cccc(C(=O)Nc2ccc3ccccc3c2)c1,-24.1,65.9*,-9.7,32.1
CCCCCc1ccc(OCCCC[n+]2cccc(C)c2)c(CCCCC)c1,93.7*,?,7.7,33.4
O=C(C[C@@H]1C[C@H]2c3cc(NC(=O)Nc4ccc(C(F)(F)F)cc4)ccc3O[C@H]2[C@H](CO)O1)NCCc1ccccc1,100.4*,27.5,3.9,43.2
CSc1nc2nccc(/C=C\c3ccccc3)n2n1,63.4*,.,.,.
Cc1cc2c([nH]c3ccccc32)c2c1OC(C)(C)C=C2,.,-162.7,-1.2,-120.3
O=C(N/N=C/c1c(O)ccc2ccccc12)c1ccc(CO)nc1,71.3*,.,13.9*,3.9
O=C1/C(=C/c2ccc(F)cc2)SC(=S)N1CC(=O)N1CCCCC1c1cccnc1 (configuration not stated),69.6*,0.4,-6.2,6.4
COCCNC(=O)C[C@@H]1C[C@H]2c3cc(NC(=O)Nc4ccc(C(F)(F)F)cc4)ccc3O[C@H]2[C@H](CO)O1,91.1*,-10.3,-7.6,4.8
Cc1ccc(S(=O)(=O)N2CCCOC2CNC(=O)C(=O)NCc2ccco2)cc1 (configuration not stated),-11.9,10.4,.,.
COc1ccc(CNc2nc3c(c(=O)n(Cc4ccc(Br)cc4)c(=O)n3C)n2C)cc1,84.4*,.,.,.
Cn1c(NCc2ccccc2)nc2cc(-c3ccccc3)sc2c1=O,0.7,-3.3,3.5,-32.5
Cc1ccc(S(=O)(=O)Nc2ccc3c(c2)C(=O)N([C@H](C)CO)C[C@@H](C)[C@H](CN(C)Cc2ccc(Cl)c(Cl)c2)OCCCC[C@@H](C)O3)cc1,?,3.1,0.2,-8.5
CCCCOc1ccc(NC(=O)C2OC3OC(C)(C)OC3C3OC(C)(C)OC23)cc1 (configuration not stated),-13.5,13.9,.,.
Cc1nc(-c2ccc(C(=O)Nc3ccc(F)cc3)cc2)cs1,-52.2,-0.6,4.6,-44.5
C[C@@H]1CCCCO[C@H](CN(C)C(=O)NC2CCCCC2)[C@@H](C)CN([C@@H](C)CO)C(=O)c2cc(NC(=O)Nc3ccc(C(F)(F)F)cc3)ccc2O1,93.1*,18.3,4.1,8.9
O=c1[nH]c(/C=C/c2ccccc2F)nc2ccccc12,-46.6,13.5,9.8*,5.2
Cc1ccc(S(=O)(=O)N(C)C[C@@H]2Oc3c(NS(C)(=O)=O)cccc3C(=O)N([C@@H](C)CO)C[C@@H]2C)cc1,-13.4,-6.8,-0.4,-8.9
Cc1cnc(NC(=O)c2sc3ccccc3c2Cl)s1,6.1,?,-3.3,72.4*
Oc1ccccc1/C=N/Nc1nccnc1Cl,4.7,.,.,.
CC1Sc2ccc(C(=O)Nc3ccccc3OC(F)F)cc2NC1=O (configuration not stated),-133.3,-4.3,-2.6,-60.5
CCCOc1ccc(C(=O)Nc2ccc(NC(=O)c3cccs3)cc2)cc1,-32.5,-10.0,-0.5,-18.3
SMILES,PAX8 inh HTS,LGR2 inh,F508del corr,EWS-Fli block
Cc1cc(C)cc(C(=O)NCCC(=O)NCc2cc(=O)n(C)c(=O)n2C)c1,6.6,9.2,-2.4,-9.8
CN(CC(=O)Nc1c(Cl)cccc1Cl)C(=O)Cc1ccsc1,-3.7,7.2,-3.0,7.5
Cc1ccc2nc(-c3ccccn3)[nH]c2c1,-31.7,82.1*,-0.9,44.3
CC1=C(C(=O)NCCCOC(C)C)C2(CCC(C)CC2)OC1=O (configuration not stated),8.0,6.1,-1.3,0.5
Fc1ccc(-[n+]2nc(Nc3ccccc3)sc2-c2c(Cl)cccc2Cl)cc1,32.0,71.3*,2.3,13.2
CCn1c2ccccc2c2cc([N+](=O)[O-])ccc21,13.9,-22.6,0.4,7.7
CNc1ccc2c3c(cccc13)C(=O)N(C)C2=O,-14.3,27.8,20.4*,4.3
CC(=O)Nc1ccc(-c2ccnc3c2CC(C)(C(=O)NCc2ccco2)O3)cc1 (configuration not stated),39.9,10.2,-2.1,54.1*
C[C@@H]1CN([C@@H](C)CO)C(=O)c2c(c3ccccc3n2C)-c2ccccc2CO[C@@H]1CN(C)S(=O)(=O)c1ccc(C(F)(F)F)cc1,96.8*,?,1.8,8.6
COC(=O)c1ccc(S(=O)(=O)N2CCc3ccccc32)cc1,-3.4,6.7,12.4*,4.8
COc1ccc(NC(=O)COC(=O)CCNS(=O)(=O)c2ccccc2)cc1OC,-17.9,-2.0,0.3,-3.3
COc1ccc(S(=O)(=O)Nc2ccc3c(c2)C(=O)N([C@@H](C)CO)C[C@@H](C)[C@@H](CN(C)C(=O)Nc2ccc4c(c2)OCO4)OCCCC[C@@H](C)O3)cc1,38.6,3.2,0.5,-8.9
Cc1nc(-c2ccc(NC(=O)c3ccco3)cc2)cs1,87.5*,92.6*,0.2,83.6*
Cc1cc(C(=O)Nc2ccc3ccccc3c2)oc1C,-141.2,-74.1,-0.6,-139.1
CC(=O)Nc1ccc(S(=O)(=O)NCc2nc(-c3ccc(C)cc3)no2)cc1,15.1,7.6,3.2,-8.9
C[C@H]1CN([C@@H](C)CO)C(=O)c2c(c3ccccc3n2C)-c2ccccc2CO[C@@H]1CN(C)Cc1ccc(-c2ccccc2)cc1,82.4*,23.2,1.4,3.1
Cc1ncc(CO)c2c1Oc1nc(-c3ccccc3)nc(SCC(=O)Nc3cccc(O)c3)c1C2,28.3,5.3,1.9,-0.4
Cc1cccc(NC(=O)CSc2nccn2Cc2ccco2)c1,-168.6,-37.8,1.3,.
COCCCNC(=S)NNC(=O)C1CC1c1ccc(C(C)(C)C)cc1 (configuration not stated),0.6,-15.5,-0.3,14.6
O=S(=O)(/C=C/C=C/S(=O)(=O)c1ccccc1)c1ccccc1,117.1*,45.7,-4.8,65.2*
COc1ccc2c3c(n(C)c2c1)[C@@H](CO)N(C(=O)C1CC1)CC31CCN(C(=O)c2ccncc2)CC1,2.7,28.7,2.6,1.0
CC(O)[C@H]1CN=C(N)N1CCc1cc(C(F)(F)F)cc(C(F)(F)F)c1 (some centres not stated),-17.5,0.2,0.3,15.7
C[C@@H]1CN([C@@H](C)CO)C(=O)Cc2cc(NC(=O)Nc3ccccc3)ccc2O[C@H]1CN(C)Cc1ccc(Cl)c(Cl)c1,56.4,17.7,-6.3,5.1
COc1ccccc1C#Cc1ccc([C@@H]2[C@@H](C#N)N(C(=O)C3CCCC3)[C@H]2CO)cc1,.,21.5,-0.4,-3.3
OC(c1ccccc1)(c1ccccc1)C1CCN(CCCOc2cccc(C(F)(F)F)c2)CC1,1.5,106.2*,-2.1,4.1
Cc1ccc(S(=O)(=O)Nc2ccc3c(c2)nc(CCN2CCN(c4ccccn4)CC2)n3C)cc1,21.0,2.1,0.7,13.3
CCCC#Cc1ccc([C@H]2[C@@H](C#N)N(C(=O)C3CCCCC3)[C@H]2CO)cc1,78.8*,17.0,0.7,7.4
C#CC(=O)CC1(CN(Cc2ccccc2)C(=O)OC(C)(C)C)CCCCC1,76.2*,-15.1,-4.0,14.8
